Results filed as inconclusive are left out. Unmarked numbers belong to inactive results. Activity calls are given as the source filed them. The call rests on the fitted dose curve; in most records, active means well fitted inhibition curve with a large enough effect; inconclusive means small, poorly fitted or top-dose-only effect; inactive means no such curve, though single readings can be large or run the other way.
Biological target: Retinaldehyde dehydrogenase 3 (Homo sapiens) (UniProt P47895)
Test: qHTS for Inhibitors of the Aldehyde Dehydrogenase Family (ALDH1A3) Primary screen (AID 2061315);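 further: plate controls were DMSO vehicle for no effect and reference inhibitor for full effect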
Conditions: ALDH inhibition qHTS; series mostly up to 56 µM; activity change, negative = inhibition: at the top concentration

Row | SMILES | activity change, negative = inhibition | Potency
1 | CC(=O)O[C@@H](C[C@@H]1C=C(C)C(=O)O1)[C@H](C)[C@H]1CCC2[C@@]3(C)CC[C@H](O[C@@H]4O[C@H](CO)[C@@H](O)[C@H](O)[C@H]4O[C@@H]4O[C@@H](C)[C@H](O)[C@@H](O)[C@H]4O)C(C)(C)C3CC[C@@]2(C)[C@@]12COC(=O)C2 (stereo not given in full) | 3.01% [at 16.9 µM] | –
2 | COC(=O)C1=CO[C@@H](O[C@@H]2O[C@H](CO)[C@@H](O)[C@H](O)[C@H]2O)[C@@H]2C(COC(C)=O)=C[C@H](O)[C@H]12 | -1.58% [at 28 µM] | –
3 | C[C@@H]1O[C@@H](O[C@H]2[C@@H]3C=CO[C@@H](O[C@@H]4O[C@H](CO)[C@@H](O)[C@H](O)[C@H]4O)[C@@H]3[C@@]3(CO)O[C@@H]23)[C@H](O)[C@H](O)[C@H]1OC(=O)/C=C/c1ccc(O)cc1 | -9.18% [at 16.9 µM] | –
4 | C[C@@H]1O[C@@H](O[C@@H]2[C@@H](O)[C@H](O[C@@H]3[C@@H](O)[C@@H](O)[C@H](O[C@H]4[C@H](OC(=O)[C@]56CCC(C)(C)C[C@H]5C5=CCC7[C@@]8(C)C[C@H](O)[C@H](O[C@@H]9O[C@@H](C)[C@H](O)[C@@H](O)[C@H]9O)[C@@](C)(CO)C8CC[C@@]7(C)[C@]5(C)C[C@H]6O)O[C@H](C)[C@H](O)[C@@H]4O)O[C@H]3C)OC[C@H]2O)[C@H](O)[C@H](O)[C@H]1O (stereo not given in full) | 5.2% [at 11.2 µM] | –
5 | C[C@@H]1O[C@@H](O[C@H]2[C@H](OC(=O)[C@]34CCC(C)(C)C[C@H]3C3=CCC5[C@@]6(C)C[C@@H](O)[C@@H](O)[C@@](C)(CO)C6[C@H](O)C[C@@]5(C)[C@]3(C)CC4)OC[C@H](O)[C@@H]2O)[C@H](O)[C@H](O)[C@H]1O[C@@H]1OC[C@@H](O)[C@H](O[C@H]2O[C@H](C)[C@@H](O)[C@H](O)[C@@H]2O)[C@H]1O (stereo not given in full) | -3.33% [at 16.9 µM] | –
6 | CC(C)C1NC(=O)C(CC2(O)c3ccccc3N3C(=O)C(Cc4ccccc4)NC32)NC1=O (stereo not given) | -0.632% [at 28 µM] | –
7 | Cc1cccc(N2CCN(C(=O)c3cc(S(=O)(=O)N(C)C)ccc3N3CCCC3)CC2)c1C | -6.61% | –
8 | CC1OC(O[C@@H]2[C@@H](O)[C@H](OC(=O)[C@]34CCC(C)(C)C[C@H]3C3=CCC5[C@@]6(C)CC[C@H](O[C@@H]7O[C@H](C(=O)O)[C@@H](O)[C@H](O[C@@H]8OC[C@@H](O)[C@H](O)[C@H]8O)[C@H]7O[C@@H]7O[C@H](CO)[C@H](O)[C@H](O)[C@H]7O)[C@@](C)(C=O)C6CC[C@@]5(C)[C@]3(C)C[C@H]4O)O[C@H](C)[C@@H]2OC2OC(C)C(OC3OCC(O)C(O)C3O)C(O)C2O)C(O)C(O)C1O (stereo not given in full) | 5.21% [at 11.2 µM] | –
9 | CC[C@@H](C)[C@@H]1OC2(C=C[C@H]1C)C[C@@H]1C[C@H](C/C=C(\C)[C@H](O[C@H]3C[C@H](OC)[C@H](O[C@H]4C[C@H](OC)[C@H](NC(C)=O)[C@H](C)O4)[C@H](C)O3)[C@H](C)/C=C/C=C3\CO[C@H]4[C@H](O)C(C)=C[C@@H](C(=O)O1)[C@@]34O)O2 (stereo not given in full) | 7.16% | –
10 | CC(=O)NC(Cc1ccccc1)C(=O)O (stereo not given) | 0.835% [at 81.8 µM] | –
11 | C[C@@H]1CC[C@]2(C(=O)O[C@@H]3O[C@H](CO[C@@H]4O[C@H](CO)[C@@H](O)[C@H](O)[C@H]4O)[C@@H](O)[C@H](O)[C@H]3O)CC[C@]3(C)C(=CCC4[C@@]5(C)CC[C@H](O)[C@](C)(C(=O)O)C5CC[C@]43C)[C@@H]2[C@]1(C)O (stereo not given in full) | 4.15% [at 16.9 µM] | –
12 | O=S(=O)(c1ccccc1)c1cnc2c(N3CCNCC3)cccc2c1 | -11.8% | –
13 | CC1(C)CC[C@]2(C(=O)O)CC[C@]3(C)C(=CCC4[C@@]5(C)C[C@@H](O)[C@H](O)[C@](C)(CO)C5CC[C@]43C)[C@@H]2[C@@H]1O (stereo not given in full) | 9.48% [at 28 µM] | –
14 | C/C=C(\C)C(=O)OC[C@H]1O[C@H](O[C@H]2O[C@H](CO)[C@@H](OC(=O)/C(C)=C/C)[C@H](O)[C@H]2O[C@@H]2O[C@H](CO)[C@@H](O)[C@H](O)[C@H]2O)[C@H](O[C@@H]2O[C@H](CO)[C@@H](O)[C@H](O)[C@H]2O)[C@@H](O)[C@@H]1O | -6.6% [at 16.9 µM] | –
15 | COc1ccc(C2(O)c3ccccc3NC(=O)C2O)cc1 (stereo not given) | 1.21% | –
16 | C/C1=C\[C@H]2OC(=O)[C@@H](C)[C@@H]2CC/C(C(=O)O)=C/CC1 | 3.26% | –
17 | O=C(O)CCc1cccc(O)c1O[C@@H]1O[C@H](CO)[C@@H](O)[C@H](O)[C@H]1O | 13.3% | –
18 | COC(=O)CC[C@@H](C)C1CCC2C3CCC4C[C@H](OC(C)=O)CCC4(C)C3C[C@H](O)C21C (stereo not given in full) | 0.568% | –
19 | O=S(=O)(c1ccc(S(=O)(=O)n2cnc3ccccc32)cc1)N1CCCCCC1 | -10.9% [at 28 µM] | –
20 | COC(=O)[C@@]1(O)C=CC[C@@H]2[C@@]3(C)C[C@@H](c4ccoc4)OC(=O)[C@H]3CC[C@]21C | 3.24% | –

Row | SMILES | activity change, negative = inhibition | Potency
21 | COc1cccc(Cn2ncc3c4sc(S(C)=O)cc4n(C)c3c2=O)c1 (stereo not given) | – | inactive
22 | CC1(C(=O)O)CCCC2(C)C3=CCC4CC3(CCC12)CC4CO (stereo not given) | 4.39% | –
23 | CN1CCc2cc(Cl)c(O)cc2[C@@H](c2cccc3c2OCC3)C1 | 3.39% | –
24 | COc1cc2ncnc(Nc3ccc(F)c(Cl)c3)c2cc1O | 12.5% | –
25 | CC(/C=C/[C@]1(O)[C@@]2(C)CO[C@@]1(C)C[C@@H](O)C2)=C\C(=O)O[C@@H]1O[C@H](CO)[C@@H](O)[C@H](O)[C@H]1O | -18.6% [at 28 µM] | –
26 | COC(=O)C[C@H]1C(C)(C)[C@H](OC(=O)c2ccccc2)C2CC3=C4CC(=O)O[C@@H](c5ccoc5)[C@]4(C)CCC3[C@@]1(C)C2=O (stereo not given in full) | 16% [at 28 µM] | –
27 | CCOc1cccc(NC(=O)c2ccc(N3CCCC3)c(C(F)(F)F)c2)c1 | 5.05% | –
28 | C=CC1(C)C=C2C(=O)CC3C(C)(C)CCCC3(C(=O)O)C2(O)CC1 (stereo not given) | 3.79% | –
29 | C[C@H]1[C@H](C)CC[C@]2(C(=O)O)CC[C@]3(C(=O)O)C(=CCC4[C@@]5(C)CC[C@H](O[C@@H]6O[C@@H](C)[C@H](O)[C@@H](O)[C@H]6O)C(C)(C)C5CC[C@]43C)[C@H]12 (stereo not given in full) | 0.0664% [at 16.9 µM] | –
30 | CC1(C)CC2C3=CCC4C5(C)CCC(OC6OC(C(=O)O)C(O)C(O)C6OC6OC(CO)C(O)C(O)C6OC6OC(CO)C(O)C(O)C6O)C(C)(CO)C5CCC4(C)C3(C)CCC2(C)C(OC2OCC(O)C(OC3OC(CO)C(O)C(O)C3O)C2O)C1O (stereo not given) | -21.1% [at 11.2 µM] | –
31 | CCNc1nc(Nc2cc(F)c(C(=O)N3CCOCC3)cc2OC)ncc1C(F)(F)F | 9.66% | –
32 | C=C1C(O)C(OC(=O)c2ccccc2)C2C(C)(C(=O)O)CCCC2(C)C1CC/C(C)=C\CO (stereo not given) | 18.7% [at 28 µM] | –
33 | C[C@]12C=C[C@@]3(CCC4[C@](C)(CO)CCC[C@@]4(C)C3CC1)C2 (stereo not given in full) | 6.06% | –
34 | CC(C)CCC[C@@H](C)[C@H]1CC[C@H]2[C@@H]3CC(=O)[C@H]4C[C@@H](O)CC[C@]4(C)[C@H]3CC[C@]12C | -12% | –
35 | C=C1C(=O)O[C@@H]2/C=C(\C)C(=O)/C=C/[C@](C)(O)C[C@@H](OC(=O)C(C)C)[C@@H]12 | -1.04% | –
36 | CCc1nn(CCO)c(CC)c1Oc1cc(C#N)cc(C#N)c1 | -1.21% | –
37 | CC1(C)CCC2(C(=O)OC3OC(COC4OC(CO)C(O)C(O)C4O)C(O)C(O)C3O)CCC3(C)C(=CCC4C5(C)CCC(O)C(C)(C(=O)O)C5CCC43C)C2C1O (stereo not given) | 9.85% [at 16.9 µM] | –
38 | C=C(C)[C@@H]1CC[C@](C)(O)[C@@H](OC(=O)c2ccccc2)C1 | 2.17% | –
39 | COC1CC(=O)C23C(=O)NC(Cc4c[nH]c5ccccc45)C2C(C)C2(C)OC2C3/C=C/CC(C)CC1O (stereo not given) | 2.52% [at 28 µM] | –
40 | C[C@@H]1C(=O)O[C@H](C)[C@H]1CC(=O)[C@](C)(O)[C@H]1CC[C@@]2(O)C3=CC(=O)[C@@H]4C[C@@H](O)[C@@H](O)C[C@]4(C)C3CC[C@]12C (stereo not given in full) | -16.7% [at 28 µM] | –

Source: PubChem BioAssay (NCATS)
